From ChEMBL document CHEMBL1961873, “Compounds: GSK PKIS; Assays: Nanosyn kinase panel” (2012) come the findings set out here.

The target of test [1] is Serine/threonine-protein kinase pim-2 (Homo sapiens) (UniProt Q9P1W9). As to conditions: at 1 µM.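 Note: each value is a mean of the inhibition measurements against the kinase.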
Test [2] has as its target Serine/threonine-protein kinase pim-3 (Homo sapiens) (UniProt Q86V86). As to conditions: at 0.1 µM.
The target is the same in test [3]. To be noted: at 1 µM.
Test [4] addresses T1, MAP kinase-activated protein kinase 5 (Homo sapiens) (UniProt Q8IW41).
T1 sequence (whole entry): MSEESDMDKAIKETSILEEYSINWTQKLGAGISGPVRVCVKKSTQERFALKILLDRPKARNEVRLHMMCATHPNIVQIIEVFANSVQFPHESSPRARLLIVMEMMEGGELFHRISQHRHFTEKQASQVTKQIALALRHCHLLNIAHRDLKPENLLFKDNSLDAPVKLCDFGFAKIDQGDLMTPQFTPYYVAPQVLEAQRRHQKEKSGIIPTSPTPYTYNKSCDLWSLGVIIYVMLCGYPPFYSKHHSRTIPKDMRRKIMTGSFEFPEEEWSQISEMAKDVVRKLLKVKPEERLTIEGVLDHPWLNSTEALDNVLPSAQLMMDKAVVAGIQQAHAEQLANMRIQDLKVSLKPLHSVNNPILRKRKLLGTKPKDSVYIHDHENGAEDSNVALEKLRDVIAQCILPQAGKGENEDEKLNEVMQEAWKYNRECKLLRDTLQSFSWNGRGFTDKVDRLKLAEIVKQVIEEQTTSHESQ
To be noted: at 0.1 µM.

The target of test [5] is T1, MAP kinase-activated protein kinase 5 (Homo sapiens). As to conditions: at 1 µM.
For test [6], the target named is Serine/threonine-protein kinase SIK1 (Homo sapiens) (UniProt P57059). To be noted: at 0.1 µM.
Chain of Serine/threonine-protein kinase SIK1 (Homo sapiens) (P57059 whole entry): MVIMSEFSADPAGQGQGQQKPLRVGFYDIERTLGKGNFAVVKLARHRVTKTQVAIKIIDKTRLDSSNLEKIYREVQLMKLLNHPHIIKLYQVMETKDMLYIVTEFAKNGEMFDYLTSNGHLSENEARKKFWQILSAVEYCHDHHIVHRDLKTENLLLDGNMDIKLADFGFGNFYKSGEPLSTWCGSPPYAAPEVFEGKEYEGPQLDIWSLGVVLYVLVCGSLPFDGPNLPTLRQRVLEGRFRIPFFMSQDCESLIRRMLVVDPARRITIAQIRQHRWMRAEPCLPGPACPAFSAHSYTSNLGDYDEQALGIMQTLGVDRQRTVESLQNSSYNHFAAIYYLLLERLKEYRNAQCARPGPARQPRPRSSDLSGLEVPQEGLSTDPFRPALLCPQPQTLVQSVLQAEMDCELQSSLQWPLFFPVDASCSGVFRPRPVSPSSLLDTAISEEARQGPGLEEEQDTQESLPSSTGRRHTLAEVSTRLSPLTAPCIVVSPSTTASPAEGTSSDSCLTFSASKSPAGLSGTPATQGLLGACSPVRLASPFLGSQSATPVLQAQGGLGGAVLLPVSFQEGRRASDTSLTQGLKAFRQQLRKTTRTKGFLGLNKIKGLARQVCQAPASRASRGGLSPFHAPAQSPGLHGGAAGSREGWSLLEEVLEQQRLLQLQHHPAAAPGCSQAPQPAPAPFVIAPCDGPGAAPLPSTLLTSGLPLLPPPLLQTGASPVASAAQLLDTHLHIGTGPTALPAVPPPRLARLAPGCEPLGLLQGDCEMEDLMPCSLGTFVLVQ
Test [7] has the same target. To be noted: at 1 µM.
Test [8] has as its target Serine/threonine-protein kinase SIK2 (Homo sapiens) (UniProt Q9H0K1). As to conditions: at 0.1 µM.
Test [9] shares this target. To be noted: at 1 µM.
The target of test [10] is T2, Serine/threonine-protein kinase TBK1 (Homo sapiens) (UniProt Q9UHD2).
T2 sequence (whole entry): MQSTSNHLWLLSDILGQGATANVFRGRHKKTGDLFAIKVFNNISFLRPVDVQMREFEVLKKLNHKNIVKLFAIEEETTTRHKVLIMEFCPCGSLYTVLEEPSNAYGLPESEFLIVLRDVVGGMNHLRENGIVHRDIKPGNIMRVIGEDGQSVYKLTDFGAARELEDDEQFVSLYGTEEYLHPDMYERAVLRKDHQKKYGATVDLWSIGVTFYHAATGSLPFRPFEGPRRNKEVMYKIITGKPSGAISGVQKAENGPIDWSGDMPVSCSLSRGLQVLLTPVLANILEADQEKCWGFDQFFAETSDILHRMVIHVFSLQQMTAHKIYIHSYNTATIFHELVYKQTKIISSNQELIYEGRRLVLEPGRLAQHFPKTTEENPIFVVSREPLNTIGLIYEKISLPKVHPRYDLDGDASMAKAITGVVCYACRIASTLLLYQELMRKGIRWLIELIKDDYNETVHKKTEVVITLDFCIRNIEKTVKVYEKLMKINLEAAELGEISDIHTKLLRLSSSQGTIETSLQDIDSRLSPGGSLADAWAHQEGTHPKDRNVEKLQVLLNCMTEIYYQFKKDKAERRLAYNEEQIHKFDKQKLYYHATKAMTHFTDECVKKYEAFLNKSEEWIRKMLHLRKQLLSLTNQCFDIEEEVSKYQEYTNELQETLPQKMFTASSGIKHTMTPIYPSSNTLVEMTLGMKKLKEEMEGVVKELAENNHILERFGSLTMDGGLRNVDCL
As to conditions: at 0.1 µM.

In test [11] the target is T2, Serine/threonine-protein kinase TBK1 (Homo sapiens). To be noted: at 1 µM.
For test [12], the target named is T3, Testis-specific serine/threonine-protein kinase 1 (Homo sapiens) (UniProt Q9BXA7).
T3 sequence (whole entry): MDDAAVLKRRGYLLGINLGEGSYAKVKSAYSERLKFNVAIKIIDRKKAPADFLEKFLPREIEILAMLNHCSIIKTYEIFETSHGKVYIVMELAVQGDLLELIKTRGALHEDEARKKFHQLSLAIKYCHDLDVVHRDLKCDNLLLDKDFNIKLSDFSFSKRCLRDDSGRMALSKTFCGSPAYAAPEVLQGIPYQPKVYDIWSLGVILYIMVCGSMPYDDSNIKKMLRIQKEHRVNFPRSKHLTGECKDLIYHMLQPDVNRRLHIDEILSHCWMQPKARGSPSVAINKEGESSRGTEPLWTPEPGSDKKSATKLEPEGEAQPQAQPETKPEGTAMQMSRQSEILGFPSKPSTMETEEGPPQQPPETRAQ
As to conditions: at 0.1 µM.

Test [13] has as its target T3, Testis-specific serine/threonine-protein kinase 1 (Homo sapiens). To be noted: at 1 µM.
Test [14] has as its target T4, Testis-specific serine/threonine-protein kinase 2 (Homo sapiens) (UniProt Q96PF2).
T4 sequence (whole entry): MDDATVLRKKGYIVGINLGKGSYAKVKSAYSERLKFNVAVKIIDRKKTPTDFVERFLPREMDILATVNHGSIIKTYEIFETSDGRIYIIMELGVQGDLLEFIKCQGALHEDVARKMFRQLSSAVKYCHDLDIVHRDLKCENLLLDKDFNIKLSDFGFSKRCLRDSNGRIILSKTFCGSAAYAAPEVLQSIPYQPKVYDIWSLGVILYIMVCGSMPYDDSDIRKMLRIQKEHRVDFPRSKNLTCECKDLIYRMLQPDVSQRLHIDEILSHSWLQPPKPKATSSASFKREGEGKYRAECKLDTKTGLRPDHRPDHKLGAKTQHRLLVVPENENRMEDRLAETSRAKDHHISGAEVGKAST
As to conditions: at 0.1 µM.

For test [15], the target named is T4, Testis-specific serine/threonine-protein kinase 2 (Homo sapiens). As to conditions: at 1 µM.
Test [16] deals with Casein kinase I isoform alpha (Homo sapiens) (UniProt P48729). To be noted: at 0.1 µM.
Chain of Casein kinase I isoform alpha (Homo sapiens) (P48729 2-337 limits assumed): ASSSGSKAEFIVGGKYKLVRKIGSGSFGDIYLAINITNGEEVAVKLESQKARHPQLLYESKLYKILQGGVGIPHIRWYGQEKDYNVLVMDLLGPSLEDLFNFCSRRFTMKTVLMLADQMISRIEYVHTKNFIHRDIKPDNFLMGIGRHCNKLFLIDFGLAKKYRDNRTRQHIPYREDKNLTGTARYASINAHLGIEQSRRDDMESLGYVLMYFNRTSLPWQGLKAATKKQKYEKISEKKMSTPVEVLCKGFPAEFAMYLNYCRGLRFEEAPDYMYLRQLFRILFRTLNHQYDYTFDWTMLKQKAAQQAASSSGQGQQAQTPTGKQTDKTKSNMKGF
For test [17] the target is unchanged. As to conditions: at 1 µM.
For test [18], the target named is Casein kinase I isoform gamma-1 (Homo sapiens) (UniProt Q9HCP0). To be noted: at 0.1 µM.
Chain of Casein kinase I isoform gamma-1 (Homo sapiens) (Q9HCP0 whole entry, looked up, canonical isoform): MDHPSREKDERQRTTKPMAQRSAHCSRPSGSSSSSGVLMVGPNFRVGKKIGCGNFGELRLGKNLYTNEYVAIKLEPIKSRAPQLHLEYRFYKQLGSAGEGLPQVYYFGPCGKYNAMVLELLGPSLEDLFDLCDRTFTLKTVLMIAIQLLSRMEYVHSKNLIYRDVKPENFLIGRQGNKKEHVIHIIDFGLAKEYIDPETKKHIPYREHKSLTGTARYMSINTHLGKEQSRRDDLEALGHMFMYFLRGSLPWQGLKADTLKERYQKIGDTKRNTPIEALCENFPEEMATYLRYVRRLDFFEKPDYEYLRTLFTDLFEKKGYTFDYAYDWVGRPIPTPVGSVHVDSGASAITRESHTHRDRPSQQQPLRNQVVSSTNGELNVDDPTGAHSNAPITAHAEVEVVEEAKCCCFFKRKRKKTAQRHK
Test [19] has the same target. To be noted: at 1 µM.
In test [20] the target is Casein kinase I isoform gamma-2 (Homo sapiens) (UniProt P78368). As to conditions: at 0.1 µM.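 Note: values are mean inhibition figures reported as part of the GSK PKIS dataset.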
Chain of Casein kinase I isoform gamma-2 (Homo sapiens) (P78368 whole entry, looked up, canonical isoform): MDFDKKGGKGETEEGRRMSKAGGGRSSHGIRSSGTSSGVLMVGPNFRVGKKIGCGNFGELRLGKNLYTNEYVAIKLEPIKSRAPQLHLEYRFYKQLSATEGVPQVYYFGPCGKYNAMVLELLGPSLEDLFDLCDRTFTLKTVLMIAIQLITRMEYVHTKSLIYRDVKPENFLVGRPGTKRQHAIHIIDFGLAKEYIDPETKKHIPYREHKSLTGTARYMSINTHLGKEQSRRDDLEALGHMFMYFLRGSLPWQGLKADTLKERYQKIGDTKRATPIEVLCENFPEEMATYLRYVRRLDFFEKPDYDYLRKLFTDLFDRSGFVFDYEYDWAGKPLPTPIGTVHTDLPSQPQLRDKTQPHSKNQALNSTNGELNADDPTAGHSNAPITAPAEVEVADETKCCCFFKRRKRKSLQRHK

The structures appear in SMILES notation. Several values for one entry are separate records, joined by “and”; a condition that tells them apart may be missing. Equal entries are not always repeated.

Chain of Serine/threonine-protein kinase SIK2 (Homo sapiens) (Q9H0K1 whole entry, looked up): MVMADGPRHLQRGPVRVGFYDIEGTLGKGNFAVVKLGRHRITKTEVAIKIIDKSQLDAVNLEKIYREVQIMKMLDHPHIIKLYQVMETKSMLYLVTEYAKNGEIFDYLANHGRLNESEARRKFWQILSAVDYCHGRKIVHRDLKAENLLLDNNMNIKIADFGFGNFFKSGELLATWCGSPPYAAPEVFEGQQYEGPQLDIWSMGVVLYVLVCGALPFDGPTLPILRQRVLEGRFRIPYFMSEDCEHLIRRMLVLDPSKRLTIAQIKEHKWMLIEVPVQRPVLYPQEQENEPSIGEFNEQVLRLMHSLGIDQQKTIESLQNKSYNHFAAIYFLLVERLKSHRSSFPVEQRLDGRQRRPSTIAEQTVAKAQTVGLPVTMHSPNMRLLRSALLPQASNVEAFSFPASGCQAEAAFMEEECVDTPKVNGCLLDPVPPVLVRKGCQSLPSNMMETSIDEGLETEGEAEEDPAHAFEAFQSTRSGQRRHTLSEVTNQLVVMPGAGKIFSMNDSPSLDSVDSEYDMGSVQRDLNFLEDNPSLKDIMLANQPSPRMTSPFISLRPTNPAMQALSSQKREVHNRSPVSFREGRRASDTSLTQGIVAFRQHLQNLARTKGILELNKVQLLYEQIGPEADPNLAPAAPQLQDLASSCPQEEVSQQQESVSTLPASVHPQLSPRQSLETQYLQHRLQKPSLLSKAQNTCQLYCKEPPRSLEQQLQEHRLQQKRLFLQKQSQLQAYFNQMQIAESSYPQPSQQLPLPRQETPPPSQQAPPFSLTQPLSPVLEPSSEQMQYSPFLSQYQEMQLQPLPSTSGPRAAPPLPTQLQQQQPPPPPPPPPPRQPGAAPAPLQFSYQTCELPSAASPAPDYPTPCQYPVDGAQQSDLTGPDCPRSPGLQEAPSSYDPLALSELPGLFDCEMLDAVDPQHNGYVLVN
Chain of Serine/threonine-protein kinase pim-2 (Homo sapiens) (Q9P1W9 whole entry, looked up): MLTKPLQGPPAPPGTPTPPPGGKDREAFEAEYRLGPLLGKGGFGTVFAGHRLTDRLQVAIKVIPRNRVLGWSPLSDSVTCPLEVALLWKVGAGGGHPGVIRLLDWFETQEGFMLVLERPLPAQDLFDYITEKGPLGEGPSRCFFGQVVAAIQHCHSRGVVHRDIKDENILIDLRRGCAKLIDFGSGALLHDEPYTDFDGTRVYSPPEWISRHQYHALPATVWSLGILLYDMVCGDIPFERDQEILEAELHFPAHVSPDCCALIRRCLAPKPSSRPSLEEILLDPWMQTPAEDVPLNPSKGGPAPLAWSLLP

For orientation: inhibition means the drop in the measured response relative to a control, in per cent. With `Nc1nonc1-c1nc2cnccc2n1C1CC1`, the inhibition is 11.3% and 9.18% in test [1]; 3.94% and 4.22% in [2]; 30.6% and 32.5% in test [3]; 0.67% and 1.06% in test [4]; -0.55% and 4.15% in [5]; 6.64% and 2.66% in test [6]. For the same molecule, the inhibition is 8.35% and 5.12% in test [7]; 0.75% and 5.71% in [8]; 5.93% and 2.36% in test [9]; 7.96% and 1.98% in [10]; 15.3% and 9% in [11]; 3.32% and 4.38% in [12]. In addition, the inhibition is 14.5% and 17.5% in test [13]; 1.12% and 1.1% in test [14]; -1.21% and 1.4% in [15]; 6.95% and 4.09% in test [16]; 6.23% and 9.54% in test [17]; 3.2% and -1.18% in test [18]. Moreover, the inhibition in test [19] is 3.96% and -0.27%; in [20], 1.76% and -1.82%.

In the case of `CCS(=O)(=O)c1ccc(OC)c(Nc2ncc(-c3cccc(C(C)=O)c3)o2)c1`, the inhibition in test [1] was -0.01%; in test [2] it was 0.38%; in [3], 4.79%; in test [4] it was 1.84%; in [5], 2%; in test [6], 6.02%. The inhibition in test [7] was found to be 15.1%; in [8], 3.14%; in [9], 14%; in test [10], 0.54%; in test [11] it was 5.54%; in test [12], 2.02%. Besides, the inhibition in test [13] worked out at 5.38%; in test [14] it was 3.72%; in test [15], 1.57%; in test [16], 0.47%; in [17], 2.36%; in test [18] it was 2.26%. For the same molecule, the inhibition in test [19] worked out at 2.79%; in [20] it was 2.75%.

In the case of `CNC(=O)c1ncccc1Nc1nc(Nc2cc3c(cc2OC)CCCN3C(=O)CN(C)C)nc2[nH]ccc12`, the inhibition in test [1] was determined as 5.43%; in [2], 2.42%; in [3], 22.6%; in [4], 0.95%; in [5] it was 0.65%; in test [6], 4.63%. For the same molecule, the inhibition in test [7] came out at 6.54%; in [8], 3.05%; in [9] it was 0.1%; in [10] it was 5.66%; in [11] it was 26.1%; in test [12] it was 85.5%. The inhibition turned out to be 93.9% in test [13]; 31% in test [14]; 73.2% in test [15]; 1.15% in test [16]; 6.71% in test [17]; 4.96% in test [18]. In addition, the inhibition was determined as 8.09% in [19] and 2.28% in test [20].

On to `O=C(O[C@H]1CN[C@H](C#Cc2cc3ncnc(Nc4ccc5c(ccn5Cc5cc(F)ccc5F)c4)c3s2)C1)N1CCOCC1`, for which the inhibition in test [1] is 0.17%; in test [2], -1.4%; in test [3], -2.6%; in test [4], 1.04%; in test [5], 0.93%; in test [6], 5.35%. In addition, the inhibition in [7] was 7.23%; in test [8], 2.92%; in [9], 7.13%; in test [10], 2.75%; in test [11] it was 2.11%; in [12], 3.63%. Further, the inhibition in test [13] turned out to be 4.15%; in test [14], 2.52%; in test [15] it was 1.57%; in [16], 2.93%; in test [17] it was 5.4%; in [18], 4.17%. Moreover, the inhibition was determined as 5.41% in test [19] and 3.09% in test [20].

Regarding `CCOc1ccc2c(-c3ccnc(Nc4cc(OC)cc(C(F)(F)F)c4)n3)cnn2n1`, the inhibition in test [1] was -0.11%; in test [2], 1.13%; in [3], 1.42%; in test [4] it was -0.27%; in [5], -0.8%; in test [6], 2.02%. Also, the inhibition in test [7] was 6.72%; in test [8], -0.16%; in test [9], 2.02%; in test [10], -0.57%; in test [11], 37%; in test [12], 0.8%. The inhibition in [13] was 0.89%; in test [14] it was 0.22%; in test [15], -0.73%; in [16], 2.19%; in [17] it was 3.91%; in [18] it was -0.62%. For the same molecule, the inhibition in [19] was 1.33%; in test [20], -0.22%.

As to `COc1cc(Nc2ncc(-c3ccccc3)o2)cc(OC)c1`, the inhibition is 0.6% in test [1]; 0.03% in test [2]; -0.34% in [3]; 1.24% in test [4]; 2.34% in [5]; 6.1% in test [6]. For the same molecule, the inhibition is 20.6% in [7]; 7.38% in [8]; 33.8% in [9]; 2.71% in test [10]; 4.2% in test [11]; 4.25% in test [12]. The inhibition was 4.53% in test [13]; 2.32% in test [14]; 2.49% in test [15]; 4.52% in test [16]; 3.47% in test [17]; 4.39% in test [18]. For the same molecule, the inhibition in test [19] turned out to be 4.78%; in test [20], 4.11%.
